# Data from PubChem BioAssay (NCI).
# About 79,000 compounds went through this panel and 15% of them were active in at least one assay; those are over-represented in the sample as a whole. A number with no mark means an inactive call. Calls of active or inactive are those of the source. Cut-off read from the data, not from the text of the source: active = growth inhibition above about 70%; inactive = the rest.
# Assays:
# [1] = NCI Yeast Anticancer Drug Screen. Data for the rad52 strain (AID 147);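 note: 0% = growth of vehicle-treated control cultures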; settings: S. cerevisiae rad52 mutant growth inhibition, active compounds read high
# Procedure, shortened: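 Measured: yeast growth inhibition. System: strain with a defined DNA damage repair alteration. Reference: vehicle-treated control cultures.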
# [2] = NCI Yeast Anticancer Drug Screen. Data for the wt1 strain (AID 149);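 note: 0% = growth of vehicle-treated wt1 cultures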; settings: S. cerevisiae wt1 strain (SPY 50644) growth inhibition, active compounds read high
# Procedure, shortened: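 The wt1 strain was treated with compounds, and growth was compared with vehicle-treated cultures to give inhibition.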
# [3] = NCI Yeast Anticancer Drug Screen. Data for the rad50EPP+ strain (AID 151);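 note: 0% = growth of vehicle-treated control cultures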; settings: S. cerevisiae rad50 mutant strain, active compounds read high
# Procedure, shortened: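 One strain with a rad50 alteration (rad50EPP+) was compound-treated, its growth then compared to that of vehicle controls.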
# [4] = NCI Yeast Anticancer Drug Screen. Data for the mgt1 strain (AID 153); settings: S. cerevisiae mgt1 mutant growth inhibition, active compounds read high
# Procedure, shortened: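 After exposure of the mgt1 yeast mutant to compound, growth was measured and reported as inhibition compared with vehicle controls.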
# [5] = NCI Yeast Anticancer Drug Screen. Data for the rad50 strain (AID 155);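 note: 0% = growth of vehicle-only cultures of the same strain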; settings: S. cerevisiae rad50 strain growth inhibition, active compounds read high
# Procedure, shortened: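 Cells are treated with compound, grown, and their growth is then scored against vehicle-only cultures of the same repair-deficient yeast strain.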
# [6] = NCI Yeast Anticancer Drug Screen. Data for the mec2-1 strain (AID 157); settings: S. cerevisiae mec2-1 strain, active compounds read high
# Procedure, shortened: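 Test agents were screened against the mec2-1 yeast strain, with defined DNA repair or cell cycle alteration. Growth was scored as inhibition against vehicle-only controls.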
# [7] = NCI Yeast Anticancer Drug Screen. Data for the rad14 strain (AID 159);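 note: 0% = growth of vehicle-treated control cultures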; settings: S. cerevisiae rad14 strain growth inhibition, active compounds read high
# Procedure, shortened: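 Readout: yeast growth inhibition, referenced to vehicle-only cultures. Strain bears a defined alteration in DNA damage repair.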
# [8] = NCI Yeast Anticancer Drug Screen. Data for the sgs1 mgt1 strain (AID 161);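 note: 0% = growth of cultures given vehicle only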; settings: S. cerevisiae sgs1 mgt1 strain, active compounds read high
# Procedure, shortened: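 Genetically altered yeast, compound exposure, growth inhibition relative to vehicle.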
# [9] = NCI Yeast Anticancer Drug Screen. Data for the CLN2oe strain (AID 163);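 note: 0% = growth of vehicle-only control cultures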; settings: S. cerevisiae CLN2oe strain, active compounds read high
# Procedure, shortened: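 Here, growth inhibition in a cell-cycle-altered yeast strain after compound exposure was quantified against vehicle control growth.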
# [10] = NCI Yeast Anticancer Drug Screen. Data for the cln2 rad14 strain (AID 165);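 note: 0% = growth equal to vehicle treated cultures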; settings: S. cerevisiae cln2 rad14 strain, active compounds read high
# Procedure, shortened: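 Growth of compound-exposed yeast (cln2 rad14 genotype) measured and expressed as inhibition relative to vehicle.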
# [11] = NCI Yeast Anticancer Drug Screen. Data for the bub3 strain (AID 167); settings: S. cerevisiae bub3 mutant strain, active compounds read high
# Procedure, shortened: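 Part of a panel of yeast mutants defective in DNA damage repair or cell cycle regulation. Each strain is grown with compound, and inhibition is calculated relative to solvent-treated cultures.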
# [12] = NCI Yeast Anticancer Drug Screen. Data for the wt2 strain (AID 169);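 note: 0% = growth of vehicle-treated yeast cultures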; settings: S. cerevisiae wt2 strain growth inhibition, active compounds read high
# Procedure, shortened: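 Genetically defined yeast strains from a DNA-repair/cell-cycle panel were used. Compound-exposed yeast growth was measured, and the inhibition was calculated relative to vehicle treatment.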
# [13] = NCI Yeast Anticancer Drug Screen. Data for the mlh1 strain (AID 171);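 note: 0% = growth of vehicle-treated control cultures of the same strain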; settings: S. cerevisiae mlh1 strain growth inhibition, active compounds read high
# Procedure, shortened: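 Here the genetically defined yeast mutant is grown with each compound, and the extent to which its growth falls below that of vehicle-exposed cells is reported.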
# [14] = NCI Yeast Anticancer Drug Screen. Data for the sgs1 strain (AID 173);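 note: 0% = growth of vehicle-only control cultures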; settings: S. cerevisiae sgs1 mutant, active compounds read high
# Procedure, shortened: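 Relative growth inhibition, referenced to vehicle, was determined in a yeast strain with a defined alteration affecting DNA damage repair or cell cycle control after compound exposure.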
# [15] = NCI Yeast Anticancer Drug Screen. Data for the mlh1 rad18 strain (AID 175); settings: S. cerevisiae mlh1 rad18 strain growth inhibition, active compounds read high
# Procedure, shortened: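 In this whole-cell yeast screen, a strain with altered DNA damage repair is challenged with compound, and its growth is measured against matched vehicle-treated controls.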
# [16] = NCI Yeast Anticancer Drug Screen. Data for the rad18 strain (AID 177); settings: S. cerevisiae rad18 mutant growth inhibition, active compounds read high
# Procedure, shortened: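 Screen uses a yeast strain with a defined lesion in DNA damage repair; compound effect is read as loss of growth compared to untreated vehicle cultures.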
# [17] = at 5.0 µM (retest, dose inferred, filed as 0.5)
# [18] = at 50.0 µM (retest, dose inferred, filed as 5.0)
smiles,measurement,setting,value
CN(Cc1cnc2nc(N)nc(N)c2n1)c1ccc(C(=O)NC(CCC(=O)O)C(=O)O)c2ccccc12 (configuration not stated),growth inhibition,[1]; at 1.2 µM,16%
same,growth inhibition,[1]; at 3.7 µM,24%
same,growth inhibition,[1]; at 11.0 µM,66%
same,growth inhibition,[1]; at 33.0 µM,90% (active)
same,growth inhibition,[1]; at 100.0 µM,93% (active)
same,growth inhibition,[2]; at 1.2 µM,12%
same,growth inhibition,[2]; at 3.7 µM,17%
same,growth inhibition,[2]; at 11.0 µM,28%
same,growth inhibition,[2]; at 33.0 µM,69%
same,growth inhibition,[2]; at 100.0 µM,90% (active)
same,growth inhibition,[3]; at 1.2 µM,5%
same,growth inhibition,[3]; at 3.7 µM,24%
same,growth inhibition,[3]; at 11.0 µM,41%
same,growth inhibition,[3]; at 33.0 µM,57%
same,growth inhibition,[3]; at 100.0 µM,79% (active)
same,growth inhibition,[4]; at 1.2 µM,-18%
same,growth inhibition,[4]; at 3.7 µM,1%
same,growth inhibition,[4]; at 11.0 µM,25%
same,growth inhibition,[4]; at 33.0 µM,51%
same,growth inhibition,[4]; at 100.0 µM,79% (active)
same,growth inhibition,[5]; at 1.2 µM,-2%
same,growth inhibition,[5]; at 3.7 µM,22%
same,growth inhibition,[5]; [17],-4%
same,growth inhibition,[5]; at 11.0 µM,60%
same,growth inhibition,[5]; at 33.0 µM,89% (active)
same,growth inhibition,[5]; [18],80% (active)
same,growth inhibition,[5]; at 50.0 µM,81.2% (active)
same,growth inhibition,[5]; at 100.0 µM,92% (active)
same,growth inhibition,[6]; at 1.2 µM,17%
same,growth inhibition,[6]; at 3.7 µM,72% (active)
same,growth inhibition,[6]; [17],72% (active)
same,growth inhibition,[6]; at 11.0 µM,92% (active)
same,growth inhibition,[6]; at 33.0 µM,95% (active)
same,growth inhibition,[6]; [18],94% (active)
same,growth inhibition,[6]; at 50.0 µM,87.2% (active)
same,growth inhibition,[6]; at 100.0 µM,96% (active)
same,growth inhibition,[7]; at 1.2 µM,-2%
same,growth inhibition,[7]; at 3.7 µM,11%
same,growth inhibition,[7]; at 11.0 µM,49%
same,growth inhibition,[7]; at 33.0 µM,82% (active)
same,growth inhibition,[7]; at 100.0 µM,91% (active)
same,growth inhibition,[8]; [17],27%
same,growth inhibition,[8]; [18],71% (active)
same,growth inhibition,[8]; at 50.0 µM,72.7% (active)
same,growth inhibition,[9]; at 1.2 µM,-14%
same,growth inhibition,[9]; at 3.7 µM,-12%
same,growth inhibition,[9]; at 11.0 µM,-28%
same,growth inhibition,[9]; at 33.0 µM,7%
same,growth inhibition,[9]; at 100.0 µM,58%
same,growth inhibition,[10]; [17],-6%
same,growth inhibition,[10]; [18],45%
same,growth inhibition,[10]; at 50.0 µM,35.1%
same,growth inhibition,[11]; at 1.2 µM,-5%
same,growth inhibition,[11]; at 3.7 µM,-7%
same,growth inhibition,[11]; [17],-49%
same,growth inhibition,[11]; at 11.0 µM,2%
same,growth inhibition,[11]; at 33.0 µM,57%
same,growth inhibition,[11]; [18],72% (active)
same,growth inhibition,[11]; at 50.0 µM,80.3% (active)
same,growth inhibition,[11]; at 100.0 µM,84% (active)
same,growth inhibition,[12]; at 1.2 µM,-50%
same,growth inhibition,[12]; at 3.7 µM,-45%
same,growth inhibition,[12]; at 11.0 µM,-4%
same,growth inhibition,[12]; at 33.0 µM,39%
same,growth inhibition,[12]; at 100.0 µM,78% (active)
same,growth inhibition,[13]; at 1.2 µM,17%
same,growth inhibition,[13]; at 3.7 µM,32%
same,growth inhibition,[13]; at 11.0 µM,42%
same,growth inhibition,[13]; at 33.0 µM,66%
same,growth inhibition,[13]; at 100.0 µM,83% (active)
same,growth inhibition,[14]; at 1.2 µM,26%
same,growth inhibition,[14]; at 3.7 µM,36%
same,growth inhibition,[14]; at 11.0 µM,58%
same,growth inhibition,[14]; at 33.0 µM,82% (active)
same,growth inhibition,[14]; at 100.0 µM,85% (active)
same,growth inhibition,[15]; [17],-13%
same,growth inhibition,[15]; [18],72% (active)
same,growth inhibition,[16]; at 1.2 µM,17%
same,growth inhibition,[16]; at 3.7 µM,25%
same,growth inhibition,[16]; at 11.0 µM,38%
same,growth inhibition,[16]; at 33.0 µM,79% (active)
same,growth inhibition,[16]; at 100.0 µM,89% (active)
N#CC(=S)Nc1cccc(Cl)c1,growth inhibition,[1]; at 1.2 µM,3%
same,growth inhibition,[1]; at 3.7 µM,1%
same,growth inhibition,[1]; at 11.0 µM,10%
same,growth inhibition,[1]; at 33.0 µM,26%
same,growth inhibition,[1]; at 100.0 µM,50%
same,growth inhibition,[2]; at 1.2 µM,7%
same,growth inhibition,[2]; at 3.7 µM,10%
same,growth inhibition,[2]; at 11.0 µM,23%
same,growth inhibition,[2]; at 33.0 µM,31%
same,growth inhibition,[2]; at 100.0 µM,41%
same,growth inhibition,[3]; at 1.2 µM,-12%
same,growth inhibition,[3]; at 3.7 µM,2%
same,growth inhibition,[3]; at 11.0 µM,10%
same,growth inhibition,[3]; at 33.0 µM,25%
same,growth inhibition,[3]; at 100.0 µM,46%
same,growth inhibition,[4]; at 1.2 µM,2%
same,growth inhibition,[4]; at 3.7 µM,15%
same,growth inhibition,[4]; at 11.0 µM,24%
same,growth inhibition,[4]; at 33.0 µM,42%
same,growth inhibition,[4]; at 100.0 µM,76% (active)
same,growth inhibition,[5]; at 1.2 µM,5%
same,growth inhibition,[5]; at 3.7 µM,8%
same,growth inhibition,[5]; [17],39%
same,growth inhibition,[5]; at 11.0 µM,3%
same,growth inhibition,[5]; at 33.0 µM,18%
same,growth inhibition,[5]; [18],82% (active)
same,growth inhibition,[5]; at 50.0 µM,46.9%
same,growth inhibition,[5]; at 100.0 µM,51%
same,growth inhibition,[6]; at 1.2 µM,28%
same,growth inhibition,[6]; at 3.7 µM,19%
same,growth inhibition,[6]; [17],19%
same,growth inhibition,[6]; at 11.0 µM,33%
same,growth inhibition,[6]; at 33.0 µM,28%
same,growth inhibition,[6]; [18],64%
same,growth inhibition,[6]; at 50.0 µM,57%
same,growth inhibition,[6]; at 100.0 µM,80% (active)
same,growth inhibition,[7]; at 1.2 µM,2%
same,growth inhibition,[7]; at 3.7 µM,-6%
same,growth inhibition,[7]; at 11.0 µM,9%
same,growth inhibition,[7]; at 33.0 µM,35%
same,growth inhibition,[7]; at 100.0 µM,79% (active)
same,growth inhibition,[8]; [17],28%
same,growth inhibition,[8]; [18],68%
same,growth inhibition,[8]; at 50.0 µM,66.7%
same,growth inhibition,[9]; at 1.2 µM,8%
same,growth inhibition,[9]; at 3.7 µM,28%
same,growth inhibition,[9]; at 11.0 µM,17%
same,growth inhibition,[9]; at 33.0 µM,43%
same,growth inhibition,[9]; at 100.0 µM,54%
same,growth inhibition,[10]; [17],8%
same,growth inhibition,[10]; [18],27%
same,growth inhibition,[10]; at 50.0 µM,17.6%
same,growth inhibition,[11]; at 1.2 µM,12%
same,growth inhibition,[11]; at 3.7 µM,7%
same,growth inhibition,[11]; [17],26%
same,growth inhibition,[11]; at 11.0 µM,2%
same,growth inhibition,[11]; at 33.0 µM,41%
same,growth inhibition,[11]; [18],63%
same,growth inhibition,[11]; at 50.0 µM,51.3%
same,growth inhibition,[11]; at 100.0 µM,67%
